# Screening data as filed in PubChem BioAssay.
# G9a block – blocks human histone lysine methyltransferase G9a | Q96KQ7 | G9a H3K9 monomethylation, AlphaScreen, 2 h | Potency, µM (top dose mostly 102 µM), without a hit: at the top dose activity, negative = inhibition, hits mostly inhibitors | 8.8% of 350,000 active; further: potency means the concentration at half of the fitted maximal effect; on the % scale 0 is the no-effect control and ±100 the full control effect; nearly all actives have a fitted effect of over 75% in size
#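 Chemiluminescent proximity detection of H3K9 monomethylation, read after 10 min bead incubation in the dark. Reaction: 20 nM G9a, 500 nM biotin-H3K9 peptide, 20 uM SAM cofactor, 2 h, room temperature, following 15 min enzyme-compound preincubation.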
# JMJD2A Tudor inh – blocks the human JMJD2A Tudor domain; O75164; 4.4% of 390,000 active; Potency, µM (highest dose often 114 µM), without a hit: at the highest dose activity change, negative = inhibition, most hits filed as inhibitors; AlphaScreen JMJD2A-Tudor / H3K4me3 peptide binding; further: potency means the concentration at half of the fitted maximal effect; on the % scale 0 is the no-effect control and ±100 the full control effect; nearly all actives have a fitted effect of over 50% in size
# CtBP-E1A inh – CtBP/E1A binding inhibition. AlphaScreen GST-E1A/His-CtBP binding, 1536-well; stronger effect = lower value. activity change, % (concentration not given with the values). 0.49% of 340,000 active; in the data active means activity change below about -65%; inconclusive means mostly about -30% to -63%; further: on the % scale 0 is the no-effect control and ±100 the full control effect
#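 GST-E1A and His-tagged CtBP (125 nM each as 5X stock) were preincubated with pin-transferred compound for 2 h at 37 °C in the dark, then glutathione donor and nickel acceptor beads were added for 1 h before AlphaScreen reading.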
# Six1-Eya2 inh – Six1/Eya2 interaction inhibition. Q15475+O00167. AlphaScreen GST-Six1/His-Eya2 binding, biochemical; stronger effect = lower value. activity change, % (concentration not given with the values). 0.56% of 360,000 active; in the data active means activity change below about -65%; inconclusive means mostly about -30% to -63%; further: on the % scale 0 is the no-effect control and ±100 the full control effect
#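 Compounds are tested against tagged Six1 and Eya2 proteins bridged by glutathione donor and nickel acceptor beads; after a one-hour incubation at 37 °C without light, AlphaScreen emission is recorded.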
# BAZ2B block – blocks human BAZ2B; Q9UIF8; AlphaScreen BAZ2B-H3K14Ac peptide displacement; Potency, µM (top dose mostly 114 µM), for the others: at the highest dose activity change, negative = inhibition, actives largely listed as inhibitors; 4.4% of 360,000 active; further: potency means the concentration at half of the fitted maximal effect; on the % scale 0 is the no-effect control and ±100 the full control effect; nearly all actives have a fitted effect of over 60% in size
# Target sequence (Q9UIF8 whole entry, looked up): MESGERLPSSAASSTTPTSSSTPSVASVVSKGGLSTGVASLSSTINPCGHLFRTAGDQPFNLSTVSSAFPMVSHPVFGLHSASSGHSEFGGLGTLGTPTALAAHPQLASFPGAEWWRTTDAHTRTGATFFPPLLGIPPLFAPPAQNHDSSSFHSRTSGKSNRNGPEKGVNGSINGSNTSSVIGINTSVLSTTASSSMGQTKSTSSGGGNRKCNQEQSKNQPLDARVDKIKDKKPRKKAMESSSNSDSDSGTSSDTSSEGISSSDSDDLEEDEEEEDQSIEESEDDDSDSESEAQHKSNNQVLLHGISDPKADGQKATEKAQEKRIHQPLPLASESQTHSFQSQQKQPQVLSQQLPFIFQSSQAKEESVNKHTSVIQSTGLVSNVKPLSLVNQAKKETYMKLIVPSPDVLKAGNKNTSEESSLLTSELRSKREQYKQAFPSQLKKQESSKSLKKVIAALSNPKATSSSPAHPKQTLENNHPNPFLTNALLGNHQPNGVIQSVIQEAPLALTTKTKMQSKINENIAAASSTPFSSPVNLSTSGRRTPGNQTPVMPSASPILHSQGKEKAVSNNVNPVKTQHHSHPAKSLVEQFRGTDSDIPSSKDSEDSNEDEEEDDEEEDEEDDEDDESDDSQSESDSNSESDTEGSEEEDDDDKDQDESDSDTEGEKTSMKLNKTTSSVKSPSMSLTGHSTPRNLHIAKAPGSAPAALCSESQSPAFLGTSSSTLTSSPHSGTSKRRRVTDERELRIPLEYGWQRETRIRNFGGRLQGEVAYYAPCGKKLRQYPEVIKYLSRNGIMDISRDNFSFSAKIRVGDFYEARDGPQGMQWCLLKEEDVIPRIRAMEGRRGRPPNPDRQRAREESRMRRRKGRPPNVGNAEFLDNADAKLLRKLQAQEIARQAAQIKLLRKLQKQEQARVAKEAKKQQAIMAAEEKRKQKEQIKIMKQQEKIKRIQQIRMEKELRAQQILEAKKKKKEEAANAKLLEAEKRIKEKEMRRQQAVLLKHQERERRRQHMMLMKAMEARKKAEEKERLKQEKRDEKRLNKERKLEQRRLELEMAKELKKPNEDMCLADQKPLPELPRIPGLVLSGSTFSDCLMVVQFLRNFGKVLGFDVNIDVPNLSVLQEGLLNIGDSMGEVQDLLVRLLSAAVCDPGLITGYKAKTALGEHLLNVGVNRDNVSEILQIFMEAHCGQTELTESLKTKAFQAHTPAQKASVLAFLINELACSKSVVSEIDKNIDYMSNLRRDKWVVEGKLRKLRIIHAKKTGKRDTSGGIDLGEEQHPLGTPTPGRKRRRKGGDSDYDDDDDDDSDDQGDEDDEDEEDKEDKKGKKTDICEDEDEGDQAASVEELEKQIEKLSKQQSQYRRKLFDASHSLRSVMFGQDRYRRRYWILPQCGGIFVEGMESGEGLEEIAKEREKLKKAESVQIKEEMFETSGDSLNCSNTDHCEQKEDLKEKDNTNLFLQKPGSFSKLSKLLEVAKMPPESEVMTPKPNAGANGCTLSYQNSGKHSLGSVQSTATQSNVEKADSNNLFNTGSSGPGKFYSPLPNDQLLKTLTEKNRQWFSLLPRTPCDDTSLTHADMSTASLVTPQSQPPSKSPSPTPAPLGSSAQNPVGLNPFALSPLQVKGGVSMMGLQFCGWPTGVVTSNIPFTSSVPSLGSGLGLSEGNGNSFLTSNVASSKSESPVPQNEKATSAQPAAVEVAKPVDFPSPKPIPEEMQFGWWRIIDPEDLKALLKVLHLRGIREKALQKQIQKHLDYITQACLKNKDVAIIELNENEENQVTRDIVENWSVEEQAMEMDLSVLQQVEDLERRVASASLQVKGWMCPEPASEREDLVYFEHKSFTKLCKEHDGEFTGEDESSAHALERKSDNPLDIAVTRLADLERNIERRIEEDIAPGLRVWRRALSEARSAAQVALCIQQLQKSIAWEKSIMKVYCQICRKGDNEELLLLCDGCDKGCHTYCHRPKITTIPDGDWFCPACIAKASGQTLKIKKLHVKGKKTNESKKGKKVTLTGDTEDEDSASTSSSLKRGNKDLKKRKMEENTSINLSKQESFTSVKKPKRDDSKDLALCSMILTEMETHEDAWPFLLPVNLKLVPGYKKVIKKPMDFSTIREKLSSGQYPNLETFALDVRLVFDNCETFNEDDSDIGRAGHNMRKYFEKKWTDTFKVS
#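 AlphaScreen displacement of biotin-H3(5-23)K14Ac peptide (50 nM final) from BAZ2B (50 nM final) in PBS pH 7.4, 0.01% Tween-20; complex preformed 30 min RT, then compounds (top 110 uM) 30 min RT, beads 20 min dark.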
# HP1b chromo inh – HP1-beta chromodomain-methylated histone interaction inhibition; AlphaScreen HP1-beta / biotin-H3K9me3 peptide binding; Potency, µM (series often up to 114 µM), for the others: at the highest dose activity change, negative = inhibition, actives largely listed as inhibitors; 0.56% of 390,000 active; AID 540317; further: potency means the concentration at half of the fitted maximal effect; nearly all actives have a fitted effect of over 70% in size
#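 AlphaScreen: HP1-beta (50 nM) preformed 30 min with biotin-H3(1-18)K9me3 peptide (50 nM) in PBS pH 7.4, 0.01% Tween-20. Compound added for 30 min at RT, then streptavidin donor/nickel chelate acceptor beads (10 ug/mL) for 30 min.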
# Numbers without * were called inactive; ? = inconclusive; . = no result shown; [ ] = another dose, or the depositor's remark. Rows were chosen to be rich in hits. Some 10% of all compounds tested hit in one or more screens of this group. Unless noted, the call rests on the fitted dose curve; in most records, active means well fitted inhibition curve with a large enough effect; inconclusive means small, poorly fitted or top-dose-only effect; inactive means no such curve, though single readings can be large or run the other way.
SMILES,G9a block,JMJD2A Tudor inh,CtBP-E1A inh,Six1-Eya2 inh,BAZ2B block,HP1b chromo inh
COc1cc2cc(-c3ccc(OC)c(OC)c3C)nc(N)c2cc1OC,.,-23%,-13,-23,.,5%
CC(C)(C)OC(=O)N1CCC(c2c(C(=O)NCCN3CCc4ccccc4C3)cnn2-c2ccc(F)cc2)CC1,-45%[59 µM],-25%,.,.,0%[57.1 µM],-11%
O=C(Nc1nc2ccccc2s1)c1ccc(N2CCCCC2)c([N+](=O)[O-])c1,?,?,?,?,10µM*,-26%
CN(C)CCCNc1ncnc2ccc(-c3ccc4c(c3)OCO4)cc12,.,-11%,.,.,.,.
CCOC(=O)/C(=N/Nc1ccccc1OC)N1CCCc2ccccc21,2.5µM*,-3%,-1,-3,-16%,41%
CCCn1c(N)c(C(=O)COC(=O)c2cccc(S(=O)(=O)N3CCOCC3)c2)c(=O)[nH]c1=O,-6%[12.7 µM],-10%,.,0,-15%,28%
Cc1n[nH]c(=O)c2c(NC(=O)CSc3nnnn3-c3ccccc3)oc(C)c12,45µM*,?,-10,2,-30%,24%
COc1cc(NC(=S)N2CCCC(CO)C2)c(OC)cc1Cl (stereo not drawn),45µM*,-6%,1,-3,-5%,4%
Oc1ccc(N=Cc2cc(Br)c(N3CCOCC3)o2)cc1,14µM*,?,-3,-14,-38%,-17%
CN1CCN(c2ncc3nc(-c4ccccc4)c(=O)n(CCc4ccccc4)c3n2)CC1,30%[0.501 µM],.,.,.,.,.
O=C1ON=C(c2ccccc2)/C1=C/c1ccccc1,45µM*,-25%,.,15,-27%,37%
CN(C)c1ccc(N=C/C=C2\N(C)c3ccccc3C2(C)C)cc1,40µM*,-8%[11.4 µM],?,-66*,35µM*,50µM*
O=C(CSc1cn(CCNC(=O)c2ccccc2)c2ccccc12)NCc1ccco1,40µM*,?,-2,-2,?,17%
C/C=C/c1ccc(OCC(=O)Nc2ccc(C(N)=O)cc2)c(OC)c1,-32%,-13%,-2,0,-14%,34%
CCc1ccc(S(=O)(=O)c2cn(C)c3ccc(C)cc3c2=O)cc1,-19%[59 µM],-7%,.,.,4%,53%
Cc1ccc(S(=O)(=O)NC(C)C(=O)NC2CC2)cc1 (stereo not drawn),79µM*,-1%,3,12,-4%,28%
CC(=O)Nc1nc2n(n1)C(c1ccc(F)cc1)C=C(c1ccccc1)N2 (stereo not drawn),8.9µM*,?,-2,-6,22µM*,25%
O=C1Nc2ccccc2-n2nnnc2C1N1CCN(c2ccc(C(F)(F)F)cn2)CC1 (stereo not drawn),.,.,-1,-2,.,.
Cc1c(C(=O)NCc2ccccc2Cl)sc2nc3n(c(=O)c12)CCC3,-29%[59 µM],-23%,.,.,-38%,10%
COc1ccc(C)cc1Nc1n[n+](C)c(-c2ccc(O)cc2O)s1,18µM*,-17%,.,-2,-28%,47%
O=c1c2ccccc2[nH]c(=S)n1CCc1ccccc1,17%[59 µM],-2%,9,4,6%,45%
CCOc1ccc(/C=N/N2C(C)CCCC2C)cc1OC (stereo not drawn),-8%,-17%,-9,0,-20%,14%
Cc1cc(C(=O)NC(=S)Nc2ccccc2N2CCOCC2)ccc1[N+](=O)[O-],35µM*,?,-7,?,?,?
Cc1ccc(Cl)cc1N1CCN(C(=O)CCc2nnc3n(C)c(=O)c4ccccc4n23)CC1,-35%[59 µM],-7%,.,.,-4%,21%
CCCCCCNC(=O)c1cn(CC)c2cc(N3CCN(C)CC3)c(F)cc2c1=O,?,-14%,-2,2,-3%,18%
SMILES,G9a block,JMJD2A Tudor inh,CtBP-E1A inh,Six1-Eya2 inh,BAZ2B block,HP1b chromo inh
OCCN(Cc1ccccc1)CC1CCCCC1,11µM*,22µM*,1,4,?,14%
CCOc1ccc(-n2c(C)cc(/C=N/Nc3nc(C)cc(=O)[nH]3)c2C)cc1,?,?,-6,-11,-27%,9%
Cc1ccc(S(=O)(=O)NC(=O)c2cc(C)n(-c3ccccc3)c2C)cc1,?,-15%,.,-10,-4%,15%
CCCn1c2ccccc2c2cnn(CC(=O)NCC3CCN(Cc4ccccc4C)CC3)c(=O)c21,-3%[59 µM],-20%,.,.,-14%,14%
COc1ccc(-c2nn3c(-c4cc(-c5ccccc5)n[nH]4)nnc3s2)cc1,.,-7%[57.1 µM],.,.,.,31%[57 µM]
CCn1cc(C(=O)O)c(=O)c2cc(F)c(N3CCN(C(=S)NC(=O)c4ccccc4Br)CC3)cc21,4%,-25%,-11,-9,71µM*,-7%
COc1cc(OC)c(OC)cc1/C=N/N(C)c1ccccc1,8.9µM*,45µM*,?,-66*,32µM*,16µM*
CCOc1ccc(NC(=O)CCn2cccn2)cc1,22%[59 µM],-11%,.,.,-8%,19%
CCCCCOc1ccc(CN2CCOCC2)cc1Cl,-44%[12.7 µM],-24%,6,-2,-1%,63%
CSc1nc2ccc(N3C(=O)C4CCCCC4C3=O)cc2s1 (stereo not drawn),8%,-23%,-7,-10,7%,-2%
O=C(O)c1cccc(-c2cccc(-c3nn4c(=O)cc(N5CCNCC5)nc4s3)c2)c1,.,-26%,.,.,.,.
O=C(CSc1nnc(NC(=O)NC2CCCCC2)s1)Nc1ccccc1F,5%[59 µM],6%,.,.,0%,40%
Cc1nn(-c2cccc(Cl)c2)c2nc(C(F)(F)F)[nH]c(=O)c12,-7%[59 µM],-4%,?,?,1%,39%
COc1ccc(Nc2nc(NCC3CCCO3)c3ccccc3n2)c(OC)c1 (stereo not drawn),45µM*,?,-14,-12,?,-5%
COc1ccc(CNC(=O)CN2C(=O)CCCc3ccccc32)cc1,-4%[59 µM],-7%,.,.,-1%,38%
CN(C)c1ccc(C2CC(=O)C=C(Nc3ccccc3N)C2)cc1 (stereo not drawn),.,?,-12,-26,45µM*,-6%
COC(=O)c1ccccc1NC(=O)c1cn2c3c(ccc(Cl)c3c1=O)OC(C)C2 (stereo not drawn),-1%[59 µM],-2%,.,.,4%,26%
O=C(NCCCN1CCN(c2ccccc2)CC1)c1ccc2nc(CCc3ccccc3)oc2c1,?,?,.,.,-37%,-4%[57 µM]
O=C1CCN(CCc2ccccc2)CCN1CCSc1ccccc1,.,-20%,-5,-7,-8%,21%
